{"source": "PubChem BioAssay AID1907", "about": "(The Scripps Research Institute Molecular Screening Center, 2009)", "note": "Screen size: about 1,900 compounds; about 1,200 (63%) were called active. The set was probably picked from earlier hits. These entries were drawn from the full list. Unmarked numbers belong to inactive results. No stated cut-off is given here; in the data, active means inhibition above about 22%; inactive means the rest."}
{"test": "rat intestinal IEC-6 viability loss – cell-based, luminescence, cytotoxicity control, confirmation (AID 1907);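 further: 0% = vehicle and 100% = reference cytotoxic drug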", "details": "IEC-6 rat intestinal epithelial viability, at 5 µM, active compounds read high"}
{"smiles": "CCOC(=O)c1c(C)[nH]c2c1-c1ccccc1C(=O)C2=O", "inhibition": "100% (active)"}
{"smiles": "O=c1cc(-c2ccccc2)[nH]c2cc(F)ccc12", "inhibition": "53.6% (active)"}
{"smiles": "CC[C@H]1CN2CCc3cc(OC)c(OC)cc3[C@@H]2C[C@@H]1C[C@H]1NCCc2cc(OC)c(OC)cc21", "inhibition": "97.2% (active)"}
{"smiles": "CSc1nc(N(C)NC(=O)c2cccc(C)c2)c2ccccc2n1", "inhibition": "76.1% (active)"}
{"smiles": "COc1ccc(C2=NOC(C(=O)NCc3ccco3)C2)cc1OC", "note": "(stereo not given)", "inhibition": "39.3% (active)"}
{"smiles": "COC(=O)Nc1nc2ccc(Sc3ccccc3)cc2[nH]1", "inhibition": "53.4% (active)"}
{"smiles": "CCn1c(C)nc2c1C(=O)c1ccccc1C2=O", "inhibition": "10.1%"}
{"smiles": "COc1ccc(Nc2oc(-c3ccccc3Cl)nc2C#N)cc1", "inhibition": "58.2% (active)"}
{"smiles": "CCCOC(=O)c1[nH]c2c(c1C)C(=O)CC(c1cccs1)C2", "note": "(stereo not given)", "inhibition": "57.1% (active)"}
{"smiles": "O=C(Nc1ccccc1Cl)/C(Cl)=C(\\Cl)S(=O)c1ccccc1", "note": "(stereo not given)", "inhibition": "78.4% (active)"}
{"smiles": "Cc1ccc(-c2csc(NC3OC(=O)c4ccccc43)n2)cc1", "note": "(stereo not given)", "inhibition": "28.3% (active)"}
{"smiles": "CC(C)OCCCNc1ncnc2c1[nH]c1ccc(F)cc12", "inhibition": "34.4% (active)"}
{"smiles": "Cc1nc(Nc2ccc3c(c2)OCCO3)c2nnn(Cc3ccccc3Cl)c2n1", "inhibition": "11.1%"}
{"smiles": "Cc1ccc(S(=O)(=O)C2(S(=O)(=O)c3ccc(C)cc3)CCCC2)cc1", "inhibition": "23.1% (active)"}
{"smiles": "COc1ccc(CS(=O)/C(Cl)=C(/Cl)C(=O)Nc2ccc(OC)nc2)cc1", "note": "(stereo not given)", "inhibition": "73.2% (active)"}
{"smiles": "CCN1/C(=C\\c2ccc3ccccc3[n+]2CC)Sc2cc(C)ccc21", "inhibition": "39.4% (active)"}
{"smiles": "C/C(=N\\NC(=O)c1ccccc1F)c1ccccn1", "inhibition": "67.3% (active)"}
{"smiles": "Cn1nccc1C(=O)NC1CCCc2c1cnn2-c1ccccc1F", "note": "(stereo not given)", "inhibition": "7.23%"}
{"smiles": "C[C@@H]1C[C@@H]2O[C@H]2/C=C\\C=C\\C(=O)Cc2c(Cl)c(O)cc(O)c2C(=O)O1", "inhibition": "38.8% (active)"}
{"smiles": "CC(=O)c1ccc(Oc2cc(C)nc(-n3nc(C)cc3C)n2)cc1", "inhibition": "49.9% (active)"}
{"smiles": "COc1ccc(CNS(=O)(=O)c2cc(-c3cc(C)no3)ccc2C(C)C)cc1", "inhibition": "51.7% (active)"}
{"smiles": "Cc1cccc(CS(=O)(=O)c2ncc(Cl)c(C(=O)Nc3ccc(F)cc3)n2)c1", "inhibition": "22.5% (active)"}
{"smiles": "COc1cccc(C(=O)Nc2ccc(N3CCCC3)cc2)c1", "inhibition": "43.2% (active)"}
{"smiles": "Cc1ccc(CS(=O)(=O)c2ncc(Cl)c(C(=O)Nc3nnc(C)s3)n2)cc1", "inhibition": "23.3% (active)"}
{"smiles": "COc1ccccc1C1C2=C(COC2=O)Nc2cc3c(cc21)OCO3", "note": "(stereo not given)", "inhibition": "62.6% (active)"}
